# Reference: PubChem BioAssay (EPA / NIEHS)
# Calls of active or inactive are those of the source. The calls were made as follows: active = hit-call score of the fitted dose curve at least 0.9, where 1 is the maximum; inactive = score below 0.9.
# Tests used:
# Conditions in all cases: mRNA level, 48 h; actives raise or lower the signal
# CYP2C9 (gene 1559) = assay: LTEA_HepaRG_CYP2C9: Life Technologies and Expression Analysis (LTEA) Assay for CYP2C9 using HepaRG (AID 2283484)
# Summary of the method: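 HepaRG, 48 h dosing, 8-pt half-log series, top 100 uM, 0.5% DMSO vehicle. Read-out: CYP2C9 transcript by TaqMan qRT-PCR, housekeeping-normalized (ACTB/GAPDH/POLR2A). Gain or loss fitted vs DMSO baseline.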
# CYP2E1 (gene 1571) = assay: LTEA_HepaRG_CYP2E1: Life Technologies and Expression Analysis (LTEA) Assay for CYP2E1 using HepaRG (AID 2283485)
# Summary of the method: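 Assay uses 48 h exposure of HepaRG hepatic cells, eight concentrations to 100 uM. Expression of CYP2E1 is quantified by TaqMan qRT-PCR with ACTB, GAPDH and POLR2A normalization; curves fitted in both directions relative to vehicle.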
# CYP4A11 (gene 1579) = assay: LTEA_HepaRG_CYP4A11: Life Technologies and Expression Analysis (LTEA) Assay for CYP4A11 using HepaRG (AID 2283486)
# Summary of the method: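 Differentiated HepaRG cells, serum-free induction medium, exposed 48 h in duplicate to 8-point half-log series from 100 uM in 0.5% DMSO. CYP4A11 mRNA measured by qRT-PCR, normalized to ACTB, GAPDH, POLR2A; bidirectional fit versus DMSO.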
# [1] = read-out: DNA damage-inducible transcript 3 (DDIT3), DDIT3 (gene 1649); assay: LTEA_HepaRG_DDIT3: Life Technologies and Expression Analysis (LTEA) Assay for DNA damage-inducible transcript 3 (DDIT3) using HepaRG (AID 2283488)
# Summary of the method: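 Eight-point concentration-response (100 uM highest, half-log dilutions) in HepaRG, 48 h, duplicate wells. Endpoint: qRT-PCR mRNA, normalized (ACTB, GAPDH, POLR2A), bidirectional fitting with DMSO as baseline.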
# [2] = read-out: Pro-epidermal growth factor (Homo sapiens) (UniProt P01133); assay: LTEA_HepaRG_EGF: Life Technologies and Expression Analysis (LTEA) Assay for Epidermal growth factor (EGF) using HepaRG (AID 2283489)
# Summary of the method: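 Differentiated human HepaRG cells, plated 48 h then switched to serum-free induction medium, were exposed for 48 h to test chemicals (8-point half-log series, top 100 uM, 0.5% DMSO). EGF mRNA was quantified by qRT-PCR, normalized to ACTB, GAPDH, POLR2A.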
# [3] = read-out: Early growth response protein 1 (EGR1) transcription factor, EGR1 (gene 1958); assay: LTEA_HepaRG_EGR1: Life Technologies and Expression Analysis (LTEA) Assay for Early growth response protein 1 (EGR1) transcription factor using HepaRG (AID 2283490)
# Summary of the method: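 HepaRG, 48 h exposure, 8-pt half-log series from 100 uM, 0.5% DMSO vehicle; EGR1 transcript by TaqMan qRT-PCR (Fluidigm array), housekeeping-normalized; bidirectional fit relative to DMSO baseline.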
# [4] = read-out: Ezrin (EZR), EZR (gene 7430); assay: LTEA_HepaRG_EZR: Life Technologies and Expression Analysis (LTEA) Assay for Ezrin (EZR) using HepaRG (AID 2283491)
# Summary of the method: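 Differentiated human HepaRG cells, 48 h after plating, were exposed in serum-free induction medium for 48 hours to eight half-log concentrations up to 100 uM in 0.5% DMSO. EZR mRNA was measured by TaqMan qRT-PCR, normalized to ACTB, GAPDH and POLR2A, and fitted bidirectionally against DMSO.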
# [5] = read-out: Cytochrome P450 3A7 (Homo sapiens) (UniProt P24462); assay: LTEA_HepaRG_CYP3A7: Life Technologies and Expression Analysis (LTEA) Assay for CYP3A7 using HepaRG (AID 2283492)
# Summary of the method: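 HepaRG cells plated 48 h, then dosed in serum-free induction medium for 48 h at 8 concentrations (top 100 uM, half-log steps, 0.5% DMSO). CYP3A7 mRNA by qRT-PCR, normalised to ACTB/GAPDH/POLR2A; bidirectional fit versus DMSO.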
# CYP3A5 (gene 1577) = assay: LTEA_HepaRG_CYP3A5: Life Technologies and Expression Analysis (LTEA) Assay for CYP3A5 using HepaRG (AID 2283493)
# Summary of the method: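 Readout was CYP3A5 mRNA by qRT-PCR. HepaRG cultures were exposed for 48 h in serum-free induction medium to chemicals at up to 100 uM, and responses were fitted in both directions relative to DMSO vehicle.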
# [6] = read-out: Fatty Acid-Binding Protein 1 (FABP1), FABP1 (gene 2168); assay: LTEA_HepaRG_FABP1: Life Technologies and Expression Analysis (LTEA) Assay for Fatty Acid-Binding Protein 1 (FABP1) using HepaRG (AID 2283494)
# Summary of the method: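 qRT-PCR readout of FABP1 transcript (normalized to three housekeeping genes) after 48 h chemical exposure of HepaRG cells; eight concentrations, half-log steps, max 100 uM, 0.5% DMSO vehicle; gain or loss fitted relative to DMSO baseline.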
# [7] = read-out: Cytochrome P450 4A22 (Homo sapiens) (UniProt Q5TCH4); assay: LTEA_HepaRG_CYP4A22: Life Technologies and Expression Analysis (LTEA) Assay for Cytochrome P450 4A22 (CYP4A22) using HepaRG (AID 2283495)
# Summary of the method: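 qRT-PCR of CYP4A22 mRNA (Fluidigm TaqMan, normalized to three housekeeping genes) after 48 h chemical exposure of HepaRG cells; 8-point half-log series, top 100 uM, 0.5% DMSO vehicle. Bidirectional curve fitting vs DMSO baseline.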
# [8] = read-out: Glutathione S-Transferase (GSTA2), GSTA2 (gene 2939); assay: LTEA_HepaRG_GSTA2: Life Technologies and Expression Analysis (LTEA) Assay for Glutathione S-Transferase (GSTA2) using HepaRG (AID 2283497)
# Summary of the method: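 qRT-PCR readout of GSTA2 transcript, normalized to three housekeeping genes, fitted bidirectionally against 0.5% DMSO baseline. Differentiated HepaRG cells received compound for 48 h at 8 concentrations (top 100 uM, half-log steps).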
# [9] = read-out: Glutamate-cysteine ligase catalytic (GCLC), GCLC (gene 2729); assay: LTEA_HepaRG_GCLC: Life Technologies and Expression Analysis (LTEA) Assay for Glutamate-cysteine ligase catalytic (GCLC) using HepaRG (AID 2283498)
# Summary of the method: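 HepaRG, 48 h exposure, 8-pt half-log series from 100 uM, 0.5% DMSO vehicle; TaqMan qRT-PCR for GCLC mRNA, housekeeping-normalized; bidirectional curve fit vs DMSO baseline.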
# [10] = read-out: growth arrest and DNA damage 45 (GADD45G), GADD45G (gene 10912); assay: LTEA_HepaRG_GADD45G: Life Technologies and Expression Analysis (LTEA) Assay for growth arrest and DNA damage 45 (GADD45G) using HepaRG (AID 2283499)
# Summary of the method: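 Differentiated human HepaRG cells in serum-free induction medium were exposed for 48 h to 8 half-log concentrations up to 100 uM in 0.5% DMSO, in duplicate. GADD45G mRNA was measured by TaqMan qRT-PCR, normalised to ACTB, GAPDH and POLR2A, and fitted bidirectionally against DMSO.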
# [11] = read-out: Glutamate-cysteine ligase regulatory (GCLM), GCLM (gene 2730); assay: LTEA_HepaRG_GCLM: Life Technologies and Expression Analysis (LTEA) Assay for Glutamate-cysteine ligase regulatory (GCLM) using HepaRG (AID 2283500)
# Summary of the method: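 In this multiplexed HepaRG gene-expression assay, GCLM mRNA change after 48 h treatment (8 concentrations, max 100 uM) was scored against DMSO by bidirectional curve fitting.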
# [12] = read-out: Glutathione S-transferase M3 (GSTM3), GSTM3 (gene 2947); assay: LTEA_HepaRG_GSTM3: Life Technologies and Expression Analysis (LTEA) Assay for Glutathione S-transferase M3 (GSTM3) using HepaRG (AID 2283501)
# Summary of the method: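 Differentiated HepaRG cells in serum-free induction medium were exposed in duplicate for 48 h to 8 half-log concentrations up to 100 uM in 0.5% DMSO. GSTM3 mRNA was measured by TaqMan qRT-PCR, normalized to ACTB/GAPDH/POLR2A, and fitted bidirectionally versus DMSO.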
# [13] = read-out: Heat shock 70 kDa protein 1 (HSPA1A), gene 3303; assay: LTEA_HepaRG_HSPA1A: Life Technologies and Expression Analysis (LTEA) Assay for Heat shock 70 kDa protein 1 (HSPA1A) using HepaRG (AID 2283502)
# Summary of the method: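 An oxidative-stress marker readout: HepaRG cells treated 48 h in duplicate with an eight-point series (highest 100 uM) had HSPA1A mRNA quantified by TaqMan qRT-PCR. Activity was fitted in both directions using 0.5% DMSO as baseline.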
# [14] = read-out: Cytochrome P450 7A1 (Homo sapiens) (UniProt P22680); assay: LTEA_HepaRG_CYP7A1: Life Technologies and Expression Analysis (LTEA) Assay for Cytochrome P450 7A1 (CYP7A1) using HepaRG (AID 2283496)
# Summary of the method: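 Using 0.5% DMSO as vehicle and baseline, chemicals were tested in duplicate over an 8-point range from 100 uM on HepaRG cells for 48 h; qRT-PCR signals were normalised to ACTB, GAPDH and POLR2A.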
# [15] = read-out: Hypoxia-inducible factor 1-alpha (Homo sapiens) (UniProt Q16665); assay: LTEA_HepaRG_HIF1A: Life Technologies and Expression Analysis (LTEA) Assay for Hypoxia-inducible factor 1 (HIF1A) Trancription factor using HepaRG (AID 2283503);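 also: HIF1A transcript by TaqMan qRT-PCR normalized to ACTB GAPDH and POLR2A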
# Summary of the method: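 Gain- or loss-of-signal HIF1A mRNA changes are fitted against a DMSO baseline. HepaRG cultures receive eight concentrations, highest 100 uM, for 48 h in serum-free induction medium with 0.5% DMSO.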
# Chain of Hypoxia-inducible factor 1-alpha (Homo sapiens) (Q16665 whole entry, looked up): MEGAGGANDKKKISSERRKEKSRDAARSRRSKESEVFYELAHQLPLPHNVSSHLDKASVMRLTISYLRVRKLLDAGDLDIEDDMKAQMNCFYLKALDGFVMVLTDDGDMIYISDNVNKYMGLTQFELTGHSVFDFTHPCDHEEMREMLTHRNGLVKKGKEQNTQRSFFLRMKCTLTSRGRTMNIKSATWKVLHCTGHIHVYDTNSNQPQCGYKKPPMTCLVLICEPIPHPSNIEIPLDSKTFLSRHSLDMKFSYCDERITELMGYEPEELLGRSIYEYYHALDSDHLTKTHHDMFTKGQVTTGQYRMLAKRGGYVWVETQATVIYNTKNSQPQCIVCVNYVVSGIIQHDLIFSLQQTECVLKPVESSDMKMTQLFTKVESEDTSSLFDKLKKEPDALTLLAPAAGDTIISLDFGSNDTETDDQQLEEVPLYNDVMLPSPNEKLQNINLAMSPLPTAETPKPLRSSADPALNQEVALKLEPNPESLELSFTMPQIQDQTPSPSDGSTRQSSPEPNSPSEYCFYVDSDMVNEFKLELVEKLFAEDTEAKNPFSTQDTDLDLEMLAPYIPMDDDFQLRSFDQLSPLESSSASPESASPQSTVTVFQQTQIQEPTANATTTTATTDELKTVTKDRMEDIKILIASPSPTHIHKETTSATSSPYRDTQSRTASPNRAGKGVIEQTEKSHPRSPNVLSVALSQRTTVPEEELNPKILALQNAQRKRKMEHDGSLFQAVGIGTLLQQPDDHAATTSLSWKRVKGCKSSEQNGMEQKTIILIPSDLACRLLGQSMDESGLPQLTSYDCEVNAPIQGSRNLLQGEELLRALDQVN
# Chain of Cytochrome P450 3A7 (Homo sapiens) (P24462 whole entry, looked up): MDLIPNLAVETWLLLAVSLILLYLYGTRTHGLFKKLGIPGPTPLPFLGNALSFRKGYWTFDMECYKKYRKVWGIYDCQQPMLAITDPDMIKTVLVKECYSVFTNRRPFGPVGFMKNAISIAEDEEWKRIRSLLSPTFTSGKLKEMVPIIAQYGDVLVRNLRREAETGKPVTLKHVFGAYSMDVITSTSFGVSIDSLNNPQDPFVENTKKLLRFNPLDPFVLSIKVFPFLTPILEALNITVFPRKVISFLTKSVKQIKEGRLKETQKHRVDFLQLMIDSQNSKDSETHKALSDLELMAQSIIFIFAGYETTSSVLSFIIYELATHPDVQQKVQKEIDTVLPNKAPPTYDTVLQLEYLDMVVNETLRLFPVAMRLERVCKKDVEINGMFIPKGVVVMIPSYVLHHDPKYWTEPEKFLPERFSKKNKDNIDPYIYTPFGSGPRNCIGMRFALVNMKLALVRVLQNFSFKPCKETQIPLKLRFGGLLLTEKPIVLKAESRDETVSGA
structure (smiles),measurement,setting,value
CN(C)CCCN1c2ccccc2Sc2ccc(Cl)cc21,outcome,CYP2C9 (gene 1559),inactive
same,AC50,CYP2E1 (gene 1571),13.3 µM (active)
same,AC50,CYP4A11 (gene 1579),84.7 µM (active)
same,AC50,[1],61.3 µM (active)
same,outcome,[2],inactive
same,AC50,[3],88.2 µM (active)
same,outcome,[4],inactive
same,outcome,[5],inactive
same,AC50,CYP3A5 (gene 1577),83.7 µM (active)
same,AC50,[6],88.3 µM (active)
same,outcome,[7],inactive
same,AC50,[8],86.4 µM (active)
same,outcome,[9],inactive
same,AC50,[10],49.7 µM (active)
same,outcome,[11],inactive
same,outcome,[12],inactive
same,AC50,[13],76.9 µM (active)
CC(=O)[C@@]1(O)CC[C@H]2[C@@H]3CCC4=CC(=O)CC[C@]4(C)[C@H]3CC[C@@]21C,outcome,[2],inactive
same,outcome,[3],inactive
same,outcome,[4],inactive
same,outcome,[6],inactive
same,outcome,[8],inactive
same,outcome,[9],inactive
same,outcome,[10],inactive
same,outcome,[11],inactive
same,outcome,[12],inactive
same,outcome,[13],inactive
COC(=O)[C@H]1[C@H]2C[C@@H]3c4[nH]c5cc(OC)ccc5c4CCN3C[C@H]2C[C@@H](OC(=O)c2cc(OC)c(OC)c(OC)c2)[C@@H]1OC,AC50,CYP2C9 (gene 1559),60.9 µM (active)
same,AC50,CYP2E1 (gene 1571),49.3 µM (active)
same,AC50,CYP4A11 (gene 1579),48.8 µM (active)
same,AC50,[2],42.2 µM (active)
same,AC50,[3],64.2 µM (active)
same,AC50,[4],8.38 µM (active)
same,AC50,[8],60.1 µM (active)
same,outcome,[9],inactive
same,AC50,[10],24.6 µM (active)
same,outcome,[11],inactive
same,AC50,[12],42.2 µM (active)
same,AC50,[13],42.2 µM (active)
Cc1c(C)c2c(c(C)c1O)CCC(C)(COc1ccc(CC3SC(=O)NC3=O)cc1)O2 (configuration not stated),outcome,CYP2C9 (gene 1559),inactive
same,AC50,CYP2E1 (gene 1571),25.6 µM (active)
same,AC50,CYP4A11 (gene 1579),27.5 µM (active)
same,outcome,[1],inactive
same,outcome,[2],inactive
same,AC50,[3],88.3 µM (active)
same,outcome,[4],inactive
same,AC50,CYP3A5 (gene 1577),15.8 µM (active)
same,outcome,[6],inactive
same,AC50,[7],25.8 µM (active)
same,AC50,[14],92.7 µM (active)
same,AC50,[8],23.2 µM (active)
same,AC50,[9],93.6 µM (active)
same,AC50,[10],19.1 µM (active)
same,outcome,[11],inactive
same,outcome,[12],inactive
same,AC50,[13],50 µM (active)
same,AC50,[15],66.8 µM (active)
